Source: PubChem (several laboratories)
PrPC surface inh: reduces human prion protein on the cell surface. P04156. cell surface PrPC, TR-FRET read-out. inhibition, % at 13.8 µM. 0.43% of 370,000 active. AID 720596; in the data active means inhibition above about 24%; further: 0% = median of the test wells and 100% = reference compound wells
PfHsp40 yeast: restores yeast growth despite PfHsp40 toxicity | AID 504582 | S. cerevisiae expressing PfHsp40, growth rescue, ATP luminescence | 0.68% of 340,000 active | growth rescue, % at 12.5 µM; in the data active means growth rescue above about 28%, passing the limit was not always enough; inconclusive means no clear call, values can overlap the other calls;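 further: yeast W303a lacking pdr1 and pdr3 grown in galactose medium; growth measured after three days at 30 °C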
CCHF vOTU inh: CCHFV vOTU protease inhibition; Pep-AMC fluorescence; inhibition, % at 11.5 µM; 0.55% of 370,000 active; AID 651958; in the data active means inhibition above about 30%; further: 0% = vehicle wells with enzyme and 100% = no enzyme wells
PrP 5UTR inh: inhibition of PrP 5' UTR reporter expression | cell-based PrP 5' UTR mRNA reporter, plate reader | inhibition, % (concentration not given with the values) | 0.35% of 340,000 active; in the data active means inhibition above about 52%; further: 0 = median of the neutral control wells
RN4220 kill: kills Staphylococcus aureus RN4220; S. aureus RN4220 growth, OD600, 16 h; inhibition, % (test concentration not listed); 0.33% of 330,000 active; in the data active means inhibition above about 85%;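 further: plate controls were untreated cells for no effect and reference antibiotic for full effect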
ugtP null kill: compounds lethal to S. aureus RN4220 ugtP deletion mutant; OD600 growth, 16 h; growth inhibition, % (test concentration not listed); 0.54% of 330,000 active; AID 1259309; in the data active means growth inhibition above about 68%;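 further: plate controls were untreated wells for no effect and antibiotic for full effect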
Starred values were filed as active, the others as inactive; ? = inconclusive; nt = no result shown. Compounds with a hit are over-represented: about 2.1% of the library has one in this group of screens.

SMILES | PrPC surface inh | PfHsp40 yeast | CCHF vOTU inh | PrP 5UTR inh | RN4220 kill | ugtP null kill
Cn1ccsc1=NC(=O)Nc1cccc(C(F)(F)F)c1 | nt | nt | nt | nt | 6 | -1
Cc1cccc(CN2C[C@]34CCC(CC3S2(=O)=O)O4)c1 (stereo partly specified) | nt | nt | nt | nt | 3 | 0
NC(N)=NN=Cc1ccc(OCc2ccccc2)c(OCc2ccccc2)c1 | nt | nt | nt | nt | 101* | 101*
CCCOc1ccc(C=NNc2cccc([N+](=O)[O-])c2)c(O)c1 | nt | nt | nt | nt | -17 | -12
Cc1c(C(=O)N2CC3(CC(c4cccc(NC(=O)CC(c5ccccc5)c5ccccc5)c4)=NO3)CC2C(N)=O)cc([N+](=O)[O-])cc1[N+](=O)[O-] (stereo unspecified) | nt | nt | nt | nt | 1 | 5
CCCc1cc(C(N)=O)c(NC(=O)c2cc(C)on2)s1 | nt | 178* | nt | -21 | 6 | -6
CC1CCC(C(C)C)C(OC(=O)C[n+]2cc(-c3ccc(Cl)cc3)n3c2CCCCC3)C1 (stereo unspecified) | 5 | 1 | 13 | -22 | 100* | 101*
CNC(=O)C1CC1C(NC(=O)OCc1ccccc1)c1ccccc1 (stereo unspecified) | nt | nt | nt | nt | 10 | 0
O=C(NC1CC1)C1=CC(c2ccc(C(F)(F)F)cc2)CC(OCc2ccc(CO)cc2)O1 (stereo unspecified) | nt | nt | nt | nt | 3 | 2
CCN1CCN(C(c2ccc(C(F)(F)F)cc2)c2ccc3cccnc3c2O)CC1 (stereo unspecified) | 8 | 60* | 21 | 4 | 14 | 37
N#C/C(=C(\O)Cc1ccccc1)c1nc2ccccc2[nH]1 | 5 | 1 | 0 | -12 | 1 | 0
C#CCOCCOCCOCCNc1nc(N2CCOCC2)nc(N2CCN(C(=O)CCCCCCCCCCNC(=O)C(C(C)CC)n3cc(CCCCCN)nn3)CC2)n1 (stereo unspecified) | nt | nt | nt | nt | 2 | -23
CCC(C)C1CN(C(C)CN2CCCC2CN2C(N)=NCC2Cc2ccccc2)C(=N)N1CCCC1CCCC1 (stereo unspecified) | nt | nt | nt | nt | 100* | 100*
COc1cc(-c2nc3ccc4ccccc4c3c3c2CCC3)ccc1O | -2 | 22 | 4 | -13 | 99* | 101*
O=C(NN=Cc1ccc(F)cc1)c1cc(-c2ccccn2)nc2ccccc12 | nt | nt | nt | nt | 2 | 8
O=C(Nc1ccccc1C(=O)O)c1cccc(F)c1 | -5 | -1 | 5 | 20 | 6 | -3
Cc1ccc(Oc2nnc(-c3ccccc3)c3ccccc23)cc1 | -6 | 6 | -8 | -24 | -1 | 90*
CCn1c(SCc2ccccc2Cl)nc2ccccc21 | 4 | 0 | 1 | -23 | 0 | 91*
O=C1NNC(c2ccccc2)=N/C1=C\c1ccco1 | -6 | 1 | 6 | -25 | 2 | 0
CN(C)CCCN(C(=O)COc1ccc(Cl)cc1)c1nc2cc3c(cc2s1)OCO3 | -8 | -1 | 8 | -8 | -3 | 22
Oc1c(Cl)cc(CN2CCOCC2)c2cccnc12 | 5 | ? | 5 | -7 | 1 | 10
COc1cc(S(=O)(=O)NC2CCCCC2C)ccc1Cl (stereo unspecified) | 9 | -2 | 9 | -17 | 0 | -9
CCOC(=O)c1c(C)oc2c1C(=O)c1ccccc1C2=O | 5 | 2 | 16 | -89 | 20 | 16
O=[N+]([O-])c1ccc(NN=Cc2cc(Br)ccc2O)nc1 | -5 | 22 | 3 | 5 | 59 | 93*
CC(NC(=O)c1[nH]cnc1C(=O)Nc1nccs1)c1ccccc1 (stereo unspecified) | nt | nt | nt | nt | 12 | 2
SMILES | PrPC surface inh | PfHsp40 yeast | CCHF vOTU inh | PrP 5UTR inh | RN4220 kill | ugtP null kill
COc1ccc(C2CC(=O)C=C(c3ccc(OC)c(F)c3)C2)cc1 (stereo unspecified) | nt | nt | nt | nt | 4 | 23
Cc1ccccc1Oc1nc(-c2ccccn2)nc2ccccc12 | -1 | 245* | 6 | -43 | 8 | 9
CCOC(=O)CCc1ccc(NC(=O)/C=C/c2ccc([N+](=O)[O-])o2)cc1 | -38 | 0 | 3 | -24 | nt | nt
Cc1nn2c(NCc3ccccn3)cc(C(C)C)nc2c1-c1ccccc1 | -12 | 37* | 1 | -12 | -2 | 0
O=C(N/N=C/c1c(O)n(-c2ccc(Cl)cn2)c(=O)c2ccccc12)C1CC1 | -3 | -2 | -1 | -13 | 4 | 0
FC(F)(F)c1cccc(NC(=S)NCC2COc3ccccc3O2)c1 (stereo unspecified) | 6 | 2 | 8 | -19 | 54 | 83*
COC(=O)c1sc(C(C)(C)C)cc1CSc1ccccc1 | -5 | -2 | -2 | -27 | 4 | 84*
Nc1nc2nccc(-c3ccc(Cl)cc3)n2n1 | 1 | 185* | -244 | -58 | -4 | -4
Cc1cccc(NC(=S)NNC(=O)c2csc3c2CCCC3)c1 | 9 | 141* | -10 | -25 | 5 | -21
